Measurements: PubChem BioAssay (NCI)
Values joined by “and” are separate entries in the source; they are usually repeats but may differ in a detail not shown here. Identical values can stand only once. About 83,000 compounds went through this panel and 20% of them were active in at least one assay; those are over-represented in the sample as a whole.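 Negative percent growth values reflect cell death: -40 means 40% of the cells present at the start died, and -100 means all died.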 Active and inactive are the calls of the source. Rule for the calls: active = growth percent below 10; inactive = the rest.

What was measured:
Assay in all cases: NCI-60 one-dose screen, 48 h (100 = growth as untreated, 0 = no growth, -100 = all killed)
Conditions in all cases: 10 µM unless noted
HCT-15 colon = tested on: HCT-15 colon
HT29 colon = tested on: HT29 colon
SNB-75 CNS = tested on: SNB-75 CNS
SNB-19 CNS = tested on: SNB-19 CNS
U251 CNS = tested on: U251 CNS
PC-3 prostate = tested on: PC-3 prostate
SK-MEL-5 melanoma = tested on: SK-MEL-5 melanoma
LOX IMVI melanoma = tested on: LOX IMVI melanoma
SK-MEL-28 melanoma = tested on: SK-MEL-28 melanoma
SK-MEL-2 melanoma = tested on: SK-MEL-2 melanoma
EKVX NSCLC = tested on: EKVX NSCLC
SN12C renal = tested on: SN12C renal
UO-31 renal = tested on: UO-31 renal
TK-10 renal = tested on: TK-10 renal
ACHN renal = tested on: ACHN renal
A498 renal = tested on: A498 renal
CCRF-CEM leukemia = tested on: CCRF-CEM leukemia
MOLT-4 leukemia = tested on: MOLT-4 leukemia
UACC-62 melanoma = tested on: UACC-62 melanoma
CAKI-1 renal = tested on: CAKI-1 renal

SMILES	growth (HCT-15 colon)	growth (HT29 colon)	growth (SNB-75 CNS)	growth (SNB-19 CNS)	growth (U251 CNS)	growth (PC-3 prostate)	growth (SK-MEL-5 melanoma)	growth (LOX IMVI melanoma)	growth (SK-MEL-28 melanoma)	growth (SK-MEL-2 melanoma)	growth (EKVX NSCLC)	growth (SN12C renal)	growth (UO-31 renal)	growth (TK-10 renal)	growth (ACHN renal)	growth (A498 renal)	growth (CCRF-CEM leukemia)	growth (MOLT-4 leukemia)	growth (UACC-62 melanoma)	growth (CAKI-1 renal)
N#CSCc1ccc(Cl)c(CSC#N)c1	18% (inactive)	6.14% (active)	25.4% (inactive)	61.5% (inactive)	61% (inactive)	25.5% (inactive)	19.8% (inactive)	19.9% (inactive)	68.6% (inactive)	83.2% (inactive)	75.1% (inactive)	33.1% (inactive)	24.6% (inactive)	59.5% (inactive)	32.5% (inactive)	18% (inactive)	12% (inactive)	17.5% (inactive)	–	–
CNc1ccc(N)cc1	109% (inactive)	107% (inactive)	67.3% (inactive)	104% (inactive)	117% (inactive)	96.4% (inactive)	101% (inactive)	104% (inactive)	140% (inactive)	120% (inactive)	93.7% (inactive)	110% (inactive)	–	130% (inactive)	92.8% (inactive)	120% (inactive)	87.6% (inactive)	97.6% (inactive)	89.3% (inactive)	91.4% (inactive)
O=C(Nc1cccc(Br)c1)Oc1ccc(Cl)c2cccnc12	10.9% [100 µM] (inactive)	70.5% [100 µM] (inactive)	3.16% [100 µM] (active)	27.8% [100 µM] (inactive)	20.2% [100 µM] (inactive)	20.2% [100 µM] (inactive)	9.3% [100 µM] (active)	4.16% [100 µM] (active)	25% [100 µM] (inactive)	17% [100 µM] (inactive)	-18.3% [100 µM] (active)	44.7% [100 µM] (inactive)	13.9% [100 µM] (inactive)	170% [100 µM] (inactive)	–	96.1% [100 µM] (inactive)	10.7% [100 µM] (inactive)	–	–	47% [100 µM] (inactive)
CCC(c1cccc(O)c1)C(CC)c1cccc(O)c1 (stereo not drawn)	49% (inactive)	42% (inactive)	42.7% (inactive)	71.2% (inactive)	45.5% (inactive)	56.4% (inactive)	32.3% (inactive)	57.8% (inactive)	63.2% (inactive)	71.8% (inactive)	64.1% (inactive)	68.5% (inactive)	–	80% (inactive)	75.1% (inactive)	70.8% (inactive)	49.8% (inactive)	33.7% (inactive)	30.1% (inactive)	66.4% (inactive)
O=C(O)C1C2CC3C(OC(=O)C31)C2Br (stereo not drawn)	97.3% (inactive) and 101% (inactive)	84.9% (inactive) and 105% (inactive)	106% (inactive) and 80.7% (inactive)	97.3% (inactive) and 107% (inactive)	92.3% (inactive) and 91.1% (inactive)	90.4% (inactive) and 105% (inactive)	103% (inactive) and 93.2% (inactive)	101% (inactive) and 95.2% (inactive)	100% (inactive) and 103% (inactive)	95.8% (inactive) and 105% (inactive)	106% (inactive) and 95.6% (inactive)	95.2% (inactive) and 103% (inactive)	91.4% (inactive) and 97.2% (inactive)	88.7% (inactive) and 100% (inactive)	96% (inactive) and 100% (inactive)	103% (inactive) and 64.4% (inactive)	89.3% (inactive) and 107% (inactive)	96.8% (inactive) and 106% (inactive)	–	102% (inactive) and 101% (inactive)
Oc1c(Cl)cc(Cl)c2cccnc12	44.6% (inactive) and 30.1% (inactive)	63% (inactive) and 90.4% (inactive)	82.6% (inactive) and 46.2% (inactive)	57.4% (inactive) and 38.9% (inactive)	35.5% (inactive)	50.5% (inactive) and 30.9% (inactive)	33.2% (inactive) and 28.1% (inactive)	32.5% (inactive) and 39.4% (inactive)	83.2% (inactive) and 65.5% (inactive)	80% (inactive) and 60.3% (inactive)	58.9% (inactive) and 51.5% (inactive)	57.3% (inactive)	–	53% (inactive) and 107% (inactive)	42% (inactive)	67.6% (inactive) and 66.6% (inactive)	31% (inactive) and 36.4% (inactive)	–	58.2% (inactive) and 49.3% (inactive)	46.3% (inactive) and 51.3% (inactive)
CCOC(=O)c1c(C)[nH]c(CO)c1C	106% (inactive)	96.4% (inactive)	101% (inactive)	98.4% (inactive)	99% (inactive)	98.1% (inactive)	99.1% (inactive)	101% (inactive)	103% (inactive)	101% (inactive)	79.1% (inactive)	95.2% (inactive)	92.5% (inactive)	106% (inactive)	107% (inactive)	107% (inactive)	98.2% (inactive)	–	–	101% (inactive)
CN(C)CCOc1ccc2c(c1)C(=O)/C(=C\c1ncc([N+](=O)[O-])n1C)C2	-10.2% (active)	-32.6% (active)	-86.6% (active)	-39.2% (active)	-14.4% (active)	-11.2% (active)	-97.6% (active)	-41.9% (active)	-71.2% (active)	-72.5% (active)	-18.9% (active)	0.0262% (active)	–	-9.94% (active)	-31.9% (active)	-88% (active)	-61.1% (active)	–	-59.7% (active)	-19.2% (active)
COC(=O)Nc1nc2ccc(C(=O)c3ccccc3)cc2[nH]1	30.2% (inactive) and 14.1% (inactive) and 15.8% (inactive)	4% (active) and 5.13% (active) and 2.8% (active)	8.68% (active) and 89.4% (inactive) and 23.9% (inactive)	33.6% (inactive) and 14.3% (inactive) and 33.1% (inactive)	23.7% (inactive) and 19.9% (inactive) and 16.9% (inactive)	30.5% (inactive) and 18.6% (inactive) and 16.7% (inactive)	8.39% (active) and 4.91% (active) and -9.41% (active)	37.6% (inactive) and 31.3% (inactive) and 31.1% (inactive)	48.9% (inactive) and 61.5% (inactive) and 55.6% (inactive)	44.1% (inactive) and 45.4% (inactive) and -21.7% (active)	60.4% (inactive) and 39% (inactive) and 21.6% (inactive)	54.9% (inactive) and 28.7% (inactive) and 58.1% (inactive)	–	65% (inactive) and 75.9% (inactive) and 44.6% (inactive)	48.3% (inactive) and 54.2% (inactive)	13.9% (inactive) and 14.6% (inactive) and -12.2% (active)	15.7% (inactive) and -14.1% (active) and 1.15% (active)	–	47.8% (inactive) and 31.1% (inactive) and 37.4% (inactive)	48.8% (inactive) and 27.1% (inactive) and 15% (inactive)
COC(=O)c1nc(=S)[nH]c(C(=O)OC)c1C(=O)c1ccc2ccccc2c1	99.2% (inactive)	112% (inactive)	84.5% (inactive)	94.7% (inactive)	97.6% (inactive)	93.5% (inactive)	98.9% (inactive)	94.7% (inactive)	106% (inactive)	104% (inactive)	103% (inactive)	97.2% (inactive)	–	109% (inactive)	–	119% (inactive)	102% (inactive)	–	89.4% (inactive)	86.2% (inactive)
O=C(O)c1ccc2c3c(ncnc13)-c1ccccc1C2=O	26.8% (inactive)	59.2% (inactive)	20.2% (inactive)	38.1% (inactive)	60.6% (inactive)	55.5% (inactive)	-69.3% (active)	21.5% (inactive)	29.8% (inactive)	88.4% (inactive)	103% (inactive)	48.7% (inactive)	62.7% (inactive)	120% (inactive)	73.8% (inactive)	-2.38% (active)	77.9% (inactive)	96.3% (inactive)	–	–
O=C(/C=C\c1ccccc1)N1c2ccccc2CC1c1c[nH]c2ccccc12 (stereo not drawn)	55.7% (inactive)	21.8% (inactive)	62.4% (inactive)	85.8% (inactive)	74.1% (inactive)	53.6% (inactive)	87.6% (inactive)	67.9% (inactive)	88.8% (inactive)	61.3% (inactive)	66% (inactive)	74.3% (inactive)	40.1% (inactive)	77.8% (inactive)	79.4% (inactive)	54.2% (inactive)	68.6% (inactive)	44.3% (inactive)	–	–
CCC(CCCN(CC)CCc1ccccc1)OC(=O)c1cc(OC)c(OC)c(OC)c1 (stereo not drawn)	89.8% (inactive)	57.3% (inactive)	65.3% (inactive)	92.3% (inactive)	90.8% (inactive)	82.4% (inactive)	91.3% (inactive)	80.9% (inactive)	98.5% (inactive)	95.6% (inactive)	83.8% (inactive)	90.2% (inactive)	–	72.6% (inactive)	82.8% (inactive)	60.2% (inactive)	98.6% (inactive)	–	90.7% (inactive)	89.7% (inactive)
S=C(N/N=C/c1ccccn1)Nc1ccccn1	23.8% (inactive)	10.4% (inactive)	46.1% (inactive)	50.5% (inactive)	10.1% (inactive)	33.4% (inactive)	-22.2% (active)	5.96% (active)	21.5% (inactive)	-5.58% (active)	41.4% (inactive)	33.7% (inactive)	13% (inactive)	31.4% (inactive)	15.9% (inactive)	–	-14.8% (active)	-27.6% (active)	–	13.2% (inactive)
